About 7,900 targets were measured; listed, in parts, are those with a hit and a random draw of the rest. About 0.6% of all pairs of compound and target were hits.
What was measured:
Assay in all cases: log2 fold change, soluble protein after heating vs DMSO (PISA); higher = thermal stabilisation; K562 cells, 10 uM, 30 min; active = over 0.2 and 3.5 SD of the protein, either way, in both replicates (recomputed)
[1] = compound: COC1=CC=C(C=C1)CN2C=CC3=C2C=C(C=C3)C(=O)NO
Method in brief: (§1)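 Values are thermal stability changes relative to control samples and are taken from duplicates. They are stated as log2 fold changes. Before quantification by TMTpro 16plex LC-MS/MS with equalised channel sums, K562 cells at 2×10^6 cells/mL were treated with 10 μM compound for 30 min, heated in aliquots for 3 min across 48°C-58°C, pooled, extracted in PBS with 0.5% NP-40 at 4°C, and centrifuged at 21,000xg for 90 min to give the soluble supernatant.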

filanesib = compound: CON(C)C(=O)N1N=C(c2cc(F)ccc2F)S[C@@]1(CCCN)c1ccccc1 [filanesib]
Method in brief: as §1

zotarolimus = compound: CO[C@H]1C[C@@H]2CC[C@@H](C)[C@@](O)(O2)C(=O)C(=O)N2CCCC[C@H]2C(=O)O[C@H]([C@H](C)C[C@@H]2CC[C@H](n3cnnn3)[C@H](OC)C2)CC(=O)[C@H](C)/C=C(\C)[C@@H](O)[C@@H](OC)C(=O)[C@H](C)C[C@H](C)/C=C/C=C/C=C/1C [zotarolimus]
Method in brief: as §1

idasanutlin = compound: COc1cc(C(=O)O)ccc1NC(=O)[C@@H]1N[C@@H](CC(C)(C)C)[C@](C#N)(c2ccc(Cl)cc2F)[C@H]1c1cccc(Cl)c1F [idasanutlin]
Method in brief: as §1

alisertib = compound: COc1cc(Nc2ncc3c(n2)-c2ccc(Cl)cc2C(c2c(F)cccc2OC)=NC3)ccc1C(=O)O [alisertib]
Method in brief: as §1

[2] = compound: COc1cc2nc(-c3cc(F)ccc3O)nc(N[C@@H]3CNC[C@H]3C(C)(C)O)c2cc1OC
Method in brief: as §1

gefitinib = compound: COc1cc2ncnc(Nc3ccc(F)c(Cl)c3)c2cc1OCCCN1CCOCC1 [gefitinib]
Method in brief: as §1

[3] = compound: COc1cccc2cc(-c3nc([C@H]4CC[C@H](C(=O)O)CC4)n4ncnc(N)c34)[nH]c12
Method in brief: as §1

lapatinib = compound: CS(=O)(=O)CCNCc1ccc(-c2ccc3ncnc(Nc4ccc(OCc5cccc(F)c5)c(Cl)c4)c3c2)o1 [lapatinib]
Method in brief: as §1

pictilisib = compound: CS(=O)(=O)N1CCN(Cc2cc3nc(-c4cccc5[nH]ncc45)nc(N4CCOCC4)c3s2)CC1 [pictilisib]
Method in brief: as §1

[4] = compound: CS(=O)(=O)c1ccc(-c2cnc(N)c(C(=O)Nc3ccccc3)n2)cc1
Method in brief: as §1

crizotinib = compound: C[C@@H](Oc1cc(-c2cnn(C3CCNCC3)c2)cnc1N)c1c(Cl)ccc(F)c1Cl [crizotinib]
Method in brief: as §1

[5] = compound: C[C@@H]1COCCN1C2=NC(=NC(=C2)C3(CC3)S(=O)(=O)C)C4=C5C=CNC5=CC=C4
Method in brief: as §1

[6] = compound: C[C@H](C1=CC=C(C=C1)C(=O)NC2=C3C=CNC3=NC=C2)N
Method in brief: as §1

duvelisib = compound: C[C@H](Nc1ncnc2nc[nH]c12)c1cc2cccc(Cl)c2c(=O)n1-c1ccccc1 [duvelisib]
Method in brief: as §1

gandotinib = compound: Cc1cc(Nc2cc(CN3CCOCC3)c3nc(C)c(Cc4ccc(Cl)cc4F)n3n2)n[nH]1 [gandotinib]
Method in brief: as §1

tozasertib = compound: Cc1cc(Nc2cc(N3CCN(C)CC3)nc(Sc3ccc(NC(=O)C4CC4)cc3)n2)n[nH]1 [tozasertib]
Method in brief: as §1

[7] = compound: Cc1cc(SCc2sc(-c3ccc(C(F)(F)F)cc3)nc2C)ccc1OCC(=O)O
Method in brief: as §1

doramapimod = compound: Cc1ccc(-n2nc(C(C)(C)C)cc2NC(=O)Nc2ccc(OCCN3CCOCC3)c3ccccc23)cc1 [doramapimod]
Method in brief: as §1

ispinesib = compound: Cc1ccc(C(=O)N(CCCN)[C@@H](c2nc3cc(Cl)ccc3c(=O)n2Cc2ccccc2)C(C)C)cc1 [ispinesib]
Method in brief: as §1

Measured: log2 fold change

SUCLG1 (UniProt P53597)
Chain of UniProt P53597 (P53597 whole entry, looked up): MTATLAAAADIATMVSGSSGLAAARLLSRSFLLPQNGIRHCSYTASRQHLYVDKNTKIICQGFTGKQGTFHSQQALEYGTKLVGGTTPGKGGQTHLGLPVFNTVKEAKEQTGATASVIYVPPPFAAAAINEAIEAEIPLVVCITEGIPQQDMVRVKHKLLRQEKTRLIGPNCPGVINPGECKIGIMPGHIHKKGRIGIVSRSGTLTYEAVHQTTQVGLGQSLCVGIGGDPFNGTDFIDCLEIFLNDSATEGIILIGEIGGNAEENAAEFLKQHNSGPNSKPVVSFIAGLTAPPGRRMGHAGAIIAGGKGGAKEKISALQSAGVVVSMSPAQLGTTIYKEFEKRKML
inactive: [1] -0.046 | filanesib -0.107 | zotarolimus 0.004 | idasanutlin -0.107 | alisertib 0.037 | [2] 0.051 | gefitinib -0.01 | [3] 0.041 | lapatinib -0.043 | pictilisib 0.003 | [4] 0.016 | crizotinib -0.028 | [5] 0.079 | [6] -0.072 | duvelisib 0.067 | gandotinib -0.048 | tozasertib -0.033 | [7] -0.004 | doramapimod -0.019 | ispinesib -0.012

SLC27A2 (UniProt O14975)
Chain of UniProt O14975 (O14975 whole entry, looked up): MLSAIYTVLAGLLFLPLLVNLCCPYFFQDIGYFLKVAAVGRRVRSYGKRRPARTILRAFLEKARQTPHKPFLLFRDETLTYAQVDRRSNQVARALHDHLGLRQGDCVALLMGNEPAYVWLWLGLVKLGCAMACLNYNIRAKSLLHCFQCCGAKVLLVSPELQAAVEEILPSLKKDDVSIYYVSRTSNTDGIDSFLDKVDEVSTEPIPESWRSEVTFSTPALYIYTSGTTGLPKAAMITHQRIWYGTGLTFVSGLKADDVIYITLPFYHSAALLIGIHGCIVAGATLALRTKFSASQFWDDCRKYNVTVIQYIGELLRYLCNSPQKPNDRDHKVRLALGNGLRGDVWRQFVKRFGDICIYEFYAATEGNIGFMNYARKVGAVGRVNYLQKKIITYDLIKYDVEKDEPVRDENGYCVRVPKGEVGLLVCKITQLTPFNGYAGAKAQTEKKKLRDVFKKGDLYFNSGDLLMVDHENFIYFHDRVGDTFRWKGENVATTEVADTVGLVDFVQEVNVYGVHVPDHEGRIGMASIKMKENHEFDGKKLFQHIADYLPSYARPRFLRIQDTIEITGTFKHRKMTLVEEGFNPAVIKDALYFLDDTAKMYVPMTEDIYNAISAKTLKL
active: [4] 0.273
inactive: [1] 0.089 | filanesib -0.033 | zotarolimus 0.032 | idasanutlin 0.257 | alisertib -0.034 | [2] 0.046 | gefitinib 0.156 | [3] -0.052 | lapatinib 0.112 | pictilisib 0.034 | crizotinib 0.046 | [5] -0.005 | [6] -0.031 | duvelisib 0.094 | gandotinib 0.094 | tozasertib 0.166 | [7] 0.108 | doramapimod 0.027 | ispinesib -0.056

SMPD4 isoform 4 (UniProt Q9NXE4)
Chain of UniProt Q9NXE4 (Q9NXE4 whole entry, looked up): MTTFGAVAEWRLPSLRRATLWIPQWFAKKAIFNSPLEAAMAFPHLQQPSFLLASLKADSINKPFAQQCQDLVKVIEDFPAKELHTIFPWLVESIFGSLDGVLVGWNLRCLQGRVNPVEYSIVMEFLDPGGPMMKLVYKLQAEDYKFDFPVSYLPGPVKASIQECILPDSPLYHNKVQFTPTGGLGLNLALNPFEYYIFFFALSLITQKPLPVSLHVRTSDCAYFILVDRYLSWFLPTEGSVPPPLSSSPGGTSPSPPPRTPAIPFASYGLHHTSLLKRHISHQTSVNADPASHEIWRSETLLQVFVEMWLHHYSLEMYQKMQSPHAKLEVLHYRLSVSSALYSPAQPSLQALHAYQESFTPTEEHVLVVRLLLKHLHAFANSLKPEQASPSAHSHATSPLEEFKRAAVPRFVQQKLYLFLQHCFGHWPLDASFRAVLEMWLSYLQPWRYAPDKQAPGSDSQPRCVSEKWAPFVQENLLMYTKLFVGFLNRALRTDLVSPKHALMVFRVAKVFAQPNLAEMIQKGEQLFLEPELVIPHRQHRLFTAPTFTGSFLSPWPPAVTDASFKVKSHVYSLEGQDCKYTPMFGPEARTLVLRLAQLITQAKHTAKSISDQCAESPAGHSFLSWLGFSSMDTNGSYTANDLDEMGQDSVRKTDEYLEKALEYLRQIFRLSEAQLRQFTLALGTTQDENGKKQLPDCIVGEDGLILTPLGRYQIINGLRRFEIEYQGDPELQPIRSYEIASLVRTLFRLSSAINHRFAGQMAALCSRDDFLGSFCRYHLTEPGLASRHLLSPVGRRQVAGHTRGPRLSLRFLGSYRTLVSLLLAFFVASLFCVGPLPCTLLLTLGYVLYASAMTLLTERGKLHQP
inactive: [1] 0.051 | filanesib -0.223 | zotarolimus 0.011 | idasanutlin -0.049 | alisertib 0.145 | [2] -0.109 | gefitinib 0.02 | [3] -0.043 | lapatinib -0.013 | pictilisib -0.034 | [4] -0.026 | crizotinib -0.215 | [5] 0.005 | [6] 0.01 | duvelisib 0.091 | gandotinib -0.133 | tozasertib -0.086 | [7] 0.025 | doramapimod 0.002 | ispinesib -0.255

SPAST (UniProt Q9UBP0)
Chain of UniProt Q9UBP0 (Q9UBP0 whole entry, looked up): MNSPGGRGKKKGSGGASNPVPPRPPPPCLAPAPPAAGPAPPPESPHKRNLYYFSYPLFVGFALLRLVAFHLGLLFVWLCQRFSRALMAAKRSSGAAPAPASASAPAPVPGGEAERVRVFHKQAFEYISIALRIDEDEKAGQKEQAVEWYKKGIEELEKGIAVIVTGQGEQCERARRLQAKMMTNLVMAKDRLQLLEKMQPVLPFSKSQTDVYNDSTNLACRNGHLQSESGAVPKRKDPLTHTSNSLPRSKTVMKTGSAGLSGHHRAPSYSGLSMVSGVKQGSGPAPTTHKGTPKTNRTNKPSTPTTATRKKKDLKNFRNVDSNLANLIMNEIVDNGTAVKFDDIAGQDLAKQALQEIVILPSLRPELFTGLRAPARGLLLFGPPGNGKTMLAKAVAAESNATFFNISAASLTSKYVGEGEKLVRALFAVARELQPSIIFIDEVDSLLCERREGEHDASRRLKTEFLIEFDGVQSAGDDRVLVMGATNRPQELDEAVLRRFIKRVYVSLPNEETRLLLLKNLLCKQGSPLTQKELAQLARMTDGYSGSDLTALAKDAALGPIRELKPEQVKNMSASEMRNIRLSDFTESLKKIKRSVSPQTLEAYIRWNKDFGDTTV
inactive: [1] 0.03 | filanesib -0.028 | zotarolimus -0.006 | idasanutlin -0.038 | alisertib -0.1 | [2] 0.096 | gefitinib -0.019 | [3] -0.042 | lapatinib -0.019 | pictilisib -0.041 | [4] 0.002 | crizotinib -0.074 | [5] 0.043 | [6] 0.001 | duvelisib 0.069 | gandotinib -0.025 | tozasertib -0.01 | [7] 0.15 | doramapimod -0.078 | ispinesib -0.001

SLC30A10 (UniProt Q6XR72)
Chain of UniProt Q6XR72 (Q6XR72 whole entry, looked up): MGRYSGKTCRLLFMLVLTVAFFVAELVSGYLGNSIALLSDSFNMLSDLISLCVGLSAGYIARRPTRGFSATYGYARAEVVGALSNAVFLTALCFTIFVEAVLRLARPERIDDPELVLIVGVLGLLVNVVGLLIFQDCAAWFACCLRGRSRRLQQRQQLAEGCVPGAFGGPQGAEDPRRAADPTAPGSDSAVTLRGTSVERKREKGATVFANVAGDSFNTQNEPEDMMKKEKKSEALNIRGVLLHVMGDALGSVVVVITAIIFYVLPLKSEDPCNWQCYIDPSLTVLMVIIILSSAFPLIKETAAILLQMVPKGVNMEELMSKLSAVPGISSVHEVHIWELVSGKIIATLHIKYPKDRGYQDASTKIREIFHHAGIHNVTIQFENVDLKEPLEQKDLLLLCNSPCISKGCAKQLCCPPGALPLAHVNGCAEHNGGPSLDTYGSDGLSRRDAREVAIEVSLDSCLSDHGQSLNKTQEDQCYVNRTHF
inactive: [1] 0.06 | filanesib 0.032 | zotarolimus -0.02 | idasanutlin 0.005 | alisertib -0.12 | [2] 0.003 | gefitinib 0.095 | [3] 0.032 | lapatinib 0.001 | pictilisib 0.095 | [4] 0.11 | crizotinib 0.192 | [5] 0.178 | [6] -0.001 | duvelisib 0.079 | gandotinib -0.078 | tozasertib -0.062 | [7] -0.046 | doramapimod 0.035 | ispinesib 0.077

SSB (UniProt P05455)
Chain of UniProt P05455 (P05455 whole entry, looked up): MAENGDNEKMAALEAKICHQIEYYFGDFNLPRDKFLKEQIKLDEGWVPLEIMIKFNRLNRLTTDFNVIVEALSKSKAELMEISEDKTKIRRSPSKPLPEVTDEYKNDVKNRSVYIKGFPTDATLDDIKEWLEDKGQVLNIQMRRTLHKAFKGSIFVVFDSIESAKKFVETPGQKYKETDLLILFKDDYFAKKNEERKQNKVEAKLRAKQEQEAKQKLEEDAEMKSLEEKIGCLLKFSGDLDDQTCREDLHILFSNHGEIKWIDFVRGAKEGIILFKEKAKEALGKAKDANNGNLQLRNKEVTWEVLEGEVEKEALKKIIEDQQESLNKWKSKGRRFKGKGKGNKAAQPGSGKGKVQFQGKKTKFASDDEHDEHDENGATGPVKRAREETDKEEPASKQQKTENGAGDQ
inactive: [1] -0.036 | filanesib 0.049 | zotarolimus -0.063 | idasanutlin 0 | alisertib -0.046 | [2] -0.132 | gefitinib -0.016 | [3] -0.101 | lapatinib -0.031 | pictilisib -0.042 | [4] -0.159 | crizotinib 0.022 | [5] -0.085 | [6] -0.05 | duvelisib -0.033 | gandotinib -0.103 | tozasertib 0.048 | [7] 0.003 | doramapimod 0.013 | ispinesib -0.02

STAM2 (UniProt O75886)
inactive: [1] -0.006 | filanesib 0.059 | zotarolimus -0.018 | idasanutlin -0.06 | alisertib 0.015 | [2] 0.001 | gefitinib 0.002 | [3] -0.066 | lapatinib -0.018 | pictilisib 0.055 | [4] 0.114 | crizotinib -0.008 | [5] 0.041 | [6] -0.049 | duvelisib -0.031 | gandotinib -0.126 | tozasertib 0.054 | [7] 0.028 | doramapimod -0.022 | ispinesib -0.049

STARD7 (UniProt Q9NQZ5)
Chain of UniProt Q9NQZ5 (Q9NQZ5 whole entry, looked up): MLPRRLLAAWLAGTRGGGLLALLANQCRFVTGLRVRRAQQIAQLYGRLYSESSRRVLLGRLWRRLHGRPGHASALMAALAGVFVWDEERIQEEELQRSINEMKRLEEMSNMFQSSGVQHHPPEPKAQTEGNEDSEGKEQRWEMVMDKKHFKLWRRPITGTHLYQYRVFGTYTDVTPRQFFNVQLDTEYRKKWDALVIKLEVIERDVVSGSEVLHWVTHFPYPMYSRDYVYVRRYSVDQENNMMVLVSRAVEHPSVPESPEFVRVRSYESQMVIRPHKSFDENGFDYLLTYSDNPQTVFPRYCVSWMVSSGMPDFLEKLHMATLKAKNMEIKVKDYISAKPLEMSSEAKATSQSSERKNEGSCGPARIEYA
inactive: [1] 0.006 | filanesib -0.094 | zotarolimus 0.006 | idasanutlin -0.063 | alisertib 0.027 | [2] -0.171 | gefitinib -0.035 | [3] 0.031 | lapatinib 0.003 | pictilisib 0.01 | [4] 0.023 | crizotinib -0.051 | [5] 0.045 | [6] -0.114 | duvelisib 0.034 | gandotinib -0.168 | tozasertib -0.024 | [7] 0.023 | doramapimod 0.021 | ispinesib -0.01

TARS2 (UniProt Q9BW92)
inactive: filanesib -0.02 | zotarolimus -0.006 | idasanutlin -0.084 | alisertib -0.021 | [2] 0.044 | gefitinib -0.023 | [3] 0.041 | lapatinib -0.022 | pictilisib 0.004 | [4] 0.022 | crizotinib 0.024 | [5] 0.094 | [6] -0.002 | duvelisib 0.049 | gandotinib -0.173 | tozasertib 0.057 | [7] 0.009 | doramapimod 0.015 | ispinesib -0.094
active: [1] -0.487

STX17 (UniProt P56962)
Chain of UniProt P56962 (P56962 whole entry, looked up): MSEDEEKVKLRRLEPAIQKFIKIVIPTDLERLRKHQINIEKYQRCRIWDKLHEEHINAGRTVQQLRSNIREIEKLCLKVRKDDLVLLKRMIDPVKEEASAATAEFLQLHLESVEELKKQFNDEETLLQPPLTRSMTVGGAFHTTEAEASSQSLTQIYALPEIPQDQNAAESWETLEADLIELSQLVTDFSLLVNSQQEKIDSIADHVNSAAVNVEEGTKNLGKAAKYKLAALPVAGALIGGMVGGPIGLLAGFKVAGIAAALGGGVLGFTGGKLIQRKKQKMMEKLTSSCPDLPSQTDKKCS
inactive: [1] 0.023 | filanesib 0.013 | zotarolimus 0.046 | idasanutlin -0.027 | alisertib -0.12 | [2] -0.081 | gefitinib 0.027 | [3] -0.001 | lapatinib 0.039 | pictilisib 0.093 | [4] 0.197 | crizotinib -0.27 | [5] 0.025 | [6] -0.171 | duvelisib -0.156 | gandotinib -0.026 | tozasertib -0.031 | [7] 0.001 | doramapimod 0.031 | ispinesib -0.246

TFRC (UniProt P02786)
inactive: [1] 0.009 | filanesib -0.013 | zotarolimus -0.041 | idasanutlin -0.027 | alisertib -0.05 | [2] 0.017 | gefitinib 0.004 | [3] 0.063 | lapatinib -0.03 | pictilisib 0.048 | [4] 0.026 | [5] 0.012 | [6] -0.018 | duvelisib 0.047 | gandotinib -0.011 | tozasertib -0.01 | [7] -0.023 | doramapimod -0.012 | ispinesib -0.059
active: crizotinib -0.283

SNRNP40 (UniProt Q96DI7)
Chain of UniProt Q96DI7 (Q96DI7 whole entry, looked up): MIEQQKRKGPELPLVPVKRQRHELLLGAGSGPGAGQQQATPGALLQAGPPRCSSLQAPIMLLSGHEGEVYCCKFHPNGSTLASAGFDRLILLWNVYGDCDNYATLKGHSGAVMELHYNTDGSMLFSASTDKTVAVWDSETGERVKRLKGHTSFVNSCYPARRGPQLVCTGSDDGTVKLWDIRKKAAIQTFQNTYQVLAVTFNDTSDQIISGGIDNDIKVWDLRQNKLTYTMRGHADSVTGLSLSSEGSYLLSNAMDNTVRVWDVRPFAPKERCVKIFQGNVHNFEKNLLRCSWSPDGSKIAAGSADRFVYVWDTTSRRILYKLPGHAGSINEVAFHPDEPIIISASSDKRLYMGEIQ
active: pictilisib 0.295
inactive: [1] -0.039 | filanesib 0.08 | zotarolimus -0.015 | idasanutlin 0.007 | alisertib -0.054 | [2] 0.191 | gefitinib -0.052 | [3] 0.025 | lapatinib 0.02 | [4] 0.033 | crizotinib 0.116 | [5] 0.14 | [6] 0.023 | duvelisib -0.015 | gandotinib 0.22 | tozasertib 0.019 | [7] -0.059 | doramapimod 0.071 | ispinesib 0.077

SPG21 (UniProt Q9NZD8)
Chain of UniProt Q9NZD8 (Q9NZD8 whole entry, looked up): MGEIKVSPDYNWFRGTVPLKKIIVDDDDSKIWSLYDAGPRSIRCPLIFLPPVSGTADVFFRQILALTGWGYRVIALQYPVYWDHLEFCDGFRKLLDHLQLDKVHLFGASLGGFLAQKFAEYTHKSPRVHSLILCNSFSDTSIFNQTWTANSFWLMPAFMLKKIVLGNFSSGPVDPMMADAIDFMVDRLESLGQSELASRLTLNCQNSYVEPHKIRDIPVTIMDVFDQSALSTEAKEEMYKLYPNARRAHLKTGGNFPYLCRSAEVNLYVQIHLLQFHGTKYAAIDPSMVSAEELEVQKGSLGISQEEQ
inactive: [1] -0.026 | filanesib 0 | zotarolimus 0.063 | idasanutlin 0.03 | alisertib -0.084 | [2] 0.174 | gefitinib 0.226 | [3] 0.011 | lapatinib 0.072 | pictilisib 0.064 | [4] 0.077 | crizotinib -0.24 | [5] 0.053 | [6] 0.013 | duvelisib 0.003 | gandotinib 0 | tozasertib 0.026 | [7] 0.052 | doramapimod 0.091 | ispinesib -0.093

SMC5 (UniProt Q8IY18)
inactive: [1] -0.055 | filanesib 0.009 | zotarolimus -0.032 | idasanutlin -0.081 | alisertib 0.047 | [2] 0.009 | gefitinib 0.034 | [3] 0.028 | lapatinib 0.018 | pictilisib 0.024 | [4] 0.03 | crizotinib 0.161 | [5] 0.081 | [6] 0.036 | duvelisib 0.046 | gandotinib 0.028 | tozasertib 0.017 | [7] 0.017 | doramapimod 0.015 | ispinesib 0.092

SYMPK (UniProt Q92797)
inactive: [1] 0.069 | filanesib -0.102 | zotarolimus 0.07 | idasanutlin -0.127 | alisertib 0.047 | [2] 0.036 | gefitinib 0.107 | [3] 0.025 | lapatinib -0.045 | pictilisib 0.155 | [4] -0.031 | crizotinib -0.189 | [5] 0.046 | [6] -0.026 | duvelisib 0.077 | gandotinib -0.155 | tozasertib 0.054 | [7] 0.235 | doramapimod -0.09 | ispinesib -0.023
